Activity calls are given as the source filed them. Unless noted, the rule behind the calls is not given here.
Key:
[1] = compounds binding Alexa647 anti-His antibody – biochemical, small-molecule microarray, 635 nm fluorescence, artefact control for SMM control protein annotation, primary screen (AID 1128); conditions: higher = more signal;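 note: score merges feature fluorescence with signal-to-noise for each printed compound spot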
[2] = system: Human papillomavirus type 1a E7 protein (residues 1-88); assay: HPV1a E7 small-molecule binders, primary screen, biochemical, small-molecule microarray, residues 1-88, 635 nm (AID 1129); conditions: small-molecule microarray binding, fluorescence 635 nm; higher = more signal
[3] = target: Focal adhesion kinase 1 (Homo sapiens) (UniProt Q05397); assay: PTK2 protein binding on printed compound slides – biochemical, small-molecule microarray, 635/667 nm fluorescence, BSA, DTT, primary screen (AID 1130); conditions: 635 nm fluorescence, higher = more signal;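 note: composite of spot emission at 667 nm and signal to noise over triplicate slides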
Focal adhesion kinase 1 (Homo sapiens), sequence (Q05397 whole entry, looked up): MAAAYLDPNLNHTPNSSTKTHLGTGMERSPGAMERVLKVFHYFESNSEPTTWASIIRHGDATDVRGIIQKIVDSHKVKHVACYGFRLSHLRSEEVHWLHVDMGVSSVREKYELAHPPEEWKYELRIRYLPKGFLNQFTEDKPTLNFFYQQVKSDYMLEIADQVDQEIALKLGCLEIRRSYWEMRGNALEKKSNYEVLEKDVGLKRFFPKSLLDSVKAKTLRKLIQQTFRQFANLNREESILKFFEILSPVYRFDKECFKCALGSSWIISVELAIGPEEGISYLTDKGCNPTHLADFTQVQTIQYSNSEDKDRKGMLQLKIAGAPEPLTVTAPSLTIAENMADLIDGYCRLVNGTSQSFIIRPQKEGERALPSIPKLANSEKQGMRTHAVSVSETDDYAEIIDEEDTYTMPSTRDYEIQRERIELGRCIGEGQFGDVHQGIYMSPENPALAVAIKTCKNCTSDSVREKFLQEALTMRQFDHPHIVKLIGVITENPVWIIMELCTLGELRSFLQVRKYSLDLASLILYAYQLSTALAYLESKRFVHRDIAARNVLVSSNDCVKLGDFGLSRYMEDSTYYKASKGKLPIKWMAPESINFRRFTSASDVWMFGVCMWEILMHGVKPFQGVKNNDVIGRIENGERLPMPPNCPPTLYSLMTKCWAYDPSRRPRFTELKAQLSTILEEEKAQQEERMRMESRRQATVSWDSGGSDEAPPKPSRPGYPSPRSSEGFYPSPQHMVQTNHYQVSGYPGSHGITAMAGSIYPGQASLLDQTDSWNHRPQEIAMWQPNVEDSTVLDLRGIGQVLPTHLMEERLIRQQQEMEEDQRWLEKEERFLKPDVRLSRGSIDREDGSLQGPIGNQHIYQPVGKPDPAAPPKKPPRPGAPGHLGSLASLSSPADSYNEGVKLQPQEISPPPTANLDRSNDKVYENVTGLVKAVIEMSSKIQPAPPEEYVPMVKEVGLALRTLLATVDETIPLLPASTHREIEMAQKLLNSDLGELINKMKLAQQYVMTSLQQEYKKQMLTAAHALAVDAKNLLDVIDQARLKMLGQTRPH

[4] = system: Fibrinogen (Alexa647-labelled); assay: Alexa647-fibrinogen binding to printed small molecules – biochemical, small-molecule microarray, 635/667 nm fluorescence, artefact control for SMM control-protein annotation, profiling panel (AID 1131); conditions: fibrinogen-A647 binding fluorescence, higher = more signal;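 note: z-score merges 667 nm fluorescence with per-spot signal-to-noise over triplicate slides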
[5] = target: Follistatin (Homo sapiens) (UniProt P19883); assay: FST protein binding to printed compounds – biochemical, small-molecule microarray, 635/667 nm fluorescence, primary screen (AID 1132); conditions: 635 nm fluorescence, higher = more signal
Follistatin (Homo sapiens), sequence (P19883 whole entry, looked up): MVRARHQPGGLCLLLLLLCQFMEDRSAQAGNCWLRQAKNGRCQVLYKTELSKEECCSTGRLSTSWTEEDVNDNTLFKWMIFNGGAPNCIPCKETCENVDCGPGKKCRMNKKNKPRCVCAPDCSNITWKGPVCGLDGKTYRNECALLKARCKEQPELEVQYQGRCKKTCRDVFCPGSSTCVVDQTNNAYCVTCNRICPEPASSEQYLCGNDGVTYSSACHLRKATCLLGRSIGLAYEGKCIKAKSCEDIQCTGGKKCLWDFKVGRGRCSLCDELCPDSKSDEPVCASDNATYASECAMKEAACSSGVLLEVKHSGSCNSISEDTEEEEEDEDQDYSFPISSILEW

[6] = target: Fibroblast growth factor 2 (Homo sapiens) (UniProt P09038); assay: basic fibroblast growth factor binding to printed compounds – biochemical, small-molecule microarray, 635/667 nm fluorescence, primary screen (AID 1133); conditions: FGF2, fluorescence 635/667, higher = more signal
Fibroblast growth factor 2 (Homo sapiens), sequence (P09038 whole entry, looked up): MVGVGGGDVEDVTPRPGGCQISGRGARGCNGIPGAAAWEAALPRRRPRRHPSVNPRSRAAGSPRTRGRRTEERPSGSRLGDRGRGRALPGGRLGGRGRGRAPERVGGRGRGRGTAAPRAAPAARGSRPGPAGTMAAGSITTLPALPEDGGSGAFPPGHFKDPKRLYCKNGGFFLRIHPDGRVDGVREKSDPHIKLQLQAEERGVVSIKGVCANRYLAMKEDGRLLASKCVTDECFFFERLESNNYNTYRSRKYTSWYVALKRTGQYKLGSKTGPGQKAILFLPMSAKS

[7] = JC-1 mitochondrial potential readout, lung cancer cells – cell-based, A549, JC-1 fluorescence, basal, 24 h, 100 nL, profiling panel (AID 1138); conditions: higher = more signal;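 note: A549 lung adenocarcinoma cells under basal conditions with no added stimulus; test concentration not given here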
[8] = system: Lefty1; assay: Lefty1 protein binding to printed compounds – biochemical, small-molecule microarray, 635/667 nm fluorescence, primary screen (AID 1139); conditions: fluorescence 635/667, higher = more signal
[9] = system: wheat germ agglutinin (Triticum aestivum), Alexa647-labelled; assay: Alexa647-WGA lectin binding to printed small molecules – biochemical, small-molecule microarray, 635/667 nm fluorescence, artefact control for SMM control-protein annotation, profiling panel (AID 1140); conditions: WGA-A647 binding, 635 nm fluorescence, higher = more signal;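 note: score merges 667 nm feature emission with signal to noise over triplicate slides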
[10] = target: Luciferin 4-monooxygenase (Photinus pyralis) (UniProt P08659); assay: inhibition of purified Photinus pyralis luciferase – biochemical, luminescence, purified enzyme, 2006 set, primary screen (AID 1141); conditions: purified firefly luciferase, SteadyGlo luminescence, 30 min; higher = more signal, called active from +8 up or from −8 down;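 note: cell-free assay with purified firefly luciferase at 100 ng per well in PBS; test concentration not given here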
Luciferin 4-monooxygenase (Photinus pyralis), sequence (P08659 whole entry, looked up): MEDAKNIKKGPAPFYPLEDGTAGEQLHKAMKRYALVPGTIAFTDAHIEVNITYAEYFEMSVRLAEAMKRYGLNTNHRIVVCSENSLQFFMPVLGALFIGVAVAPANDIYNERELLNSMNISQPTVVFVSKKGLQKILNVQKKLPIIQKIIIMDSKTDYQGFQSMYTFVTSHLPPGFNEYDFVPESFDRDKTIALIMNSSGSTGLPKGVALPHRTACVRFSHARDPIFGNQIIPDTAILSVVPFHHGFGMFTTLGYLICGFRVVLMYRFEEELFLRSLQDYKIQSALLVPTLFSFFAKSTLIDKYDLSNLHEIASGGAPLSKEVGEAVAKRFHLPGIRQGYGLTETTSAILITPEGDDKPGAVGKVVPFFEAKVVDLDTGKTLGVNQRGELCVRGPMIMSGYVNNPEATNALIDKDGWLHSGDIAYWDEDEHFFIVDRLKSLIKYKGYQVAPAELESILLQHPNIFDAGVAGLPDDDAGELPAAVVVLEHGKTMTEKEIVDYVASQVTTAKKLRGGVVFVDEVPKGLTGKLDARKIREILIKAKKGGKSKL

[11] = system: Wnt5a (protein binding on small-molecule microarray); assay: small molecules binding Wnt5a protein – biophysical, small-molecule microarray, 635/667 nm fluorescence, primary screen (AID 1142); conditions: 635 nm fluorescence, higher = more signal;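 note: fluorescence read at 667 nm with signal to noise per printed feature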
[12] = ATP-based viability of Huh7 replicon cells – cell-based, CellTiter-Glo luminescence, basal, 48 h, cytotoxicity control for HCV replication inhibitor project, primary screen (AID 1143); conditions: higher = more signal, called active from +8 up or from −8 down;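 note: Huh7 hepatoma cells carrying a hepatitis C replication reporter with no stimulus; test concentration not given here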
[13] = Pseudomonas biofilm growth suppression – PAO1 strain, BacTiter-Glo luminescence, LB-PBS, primary screen (AID 1144); conditions: P. aeruginosa PAO1 biofilm, 12 h, higher = more signal
[14] = basal CRE-LacZ reporter activity in PC12 – cell-based, unstimulated, primary screen (AID 1145); conditions: no forskolin, luminescence, 4.5 h, higher = more signal, called active from +8 up or from −8 down
[15] = forskolin-driven CRE-LacZ activity in PC12 – cell-based, CRE-LacZ reporter, forskolin-stimulated, primary screen (AID 1146); conditions: luminescence, 4.5 h, higher = more signal, called active from +8 up or from −8 down;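 note: PC12 cells with 6xCRE LacZ reporter stimulated by forskolin 10 µM; beta-galactosidase reporter signal reflecting CREB driven transcription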
[16] = target: Streptavidin (Streptomyces avidinii) (UniProt P22629); assay: compounds binding control protein streptavidin – biophysical, small-molecule microarray, 635/667 nm fluorescence, artefact control for SMM compound annotation, primary screen (AID 1147); conditions: higher = more signal;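 note: signal reflects streptavidin binding to arrayed compounds as a control protein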
Streptavidin (Streptomyces avidinii), sequence (P22629 whole entry, looked up): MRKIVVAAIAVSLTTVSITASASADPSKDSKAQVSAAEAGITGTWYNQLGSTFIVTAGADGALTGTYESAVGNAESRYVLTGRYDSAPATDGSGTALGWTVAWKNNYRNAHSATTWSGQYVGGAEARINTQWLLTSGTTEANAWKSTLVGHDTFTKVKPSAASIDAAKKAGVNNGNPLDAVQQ

[17] = probe aInhba binding on compound microarray – biochemical, small-molecule microarray, 635/667 nm fluorescence, primary screen (AID 1148); conditions: higher = more signal;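 note: score merges 667nm spot fluorescence with signal-to-noise for antibody binding to printed compounds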
[18] = target: Torsin-1A (Homo sapiens) (UniProt O14656); assay: TOR1A wild-type binding on microarray – cell lysate, small-molecule microarray, lysate, 635/667 nm, primary screen (AID 1149); conditions: COS7 hTOR1A-WT lysate, 635 nm fluorescence, higher = more signal
Torsin-1A (Homo sapiens), sequence (O14656 whole entry, looked up): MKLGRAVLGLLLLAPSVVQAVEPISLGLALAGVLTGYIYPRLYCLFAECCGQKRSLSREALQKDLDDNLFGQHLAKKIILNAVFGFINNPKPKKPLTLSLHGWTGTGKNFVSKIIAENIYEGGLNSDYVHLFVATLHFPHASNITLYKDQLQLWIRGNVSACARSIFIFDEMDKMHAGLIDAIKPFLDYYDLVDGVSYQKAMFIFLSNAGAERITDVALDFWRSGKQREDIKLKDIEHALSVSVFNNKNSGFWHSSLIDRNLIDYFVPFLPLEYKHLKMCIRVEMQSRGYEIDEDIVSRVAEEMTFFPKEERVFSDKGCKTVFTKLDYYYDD

[19] = target: Torsin-1A (Homo sapiens) (UniProt O14656); assay: torsin A mutant lysate binding on microarrays – cell lysate, small-molecule microarray, COS7 lysate, 635/667 nm fluorescence, primary screen (AID 1150); conditions: COS7 hTOR1A mutant lysate, 635 nm fluorescence, higher = more signal;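 note: score pools 667 nm emission and signal to noise measuring lysate protein binding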
[20] = system: Sonic hedgehog protein (Shh); assay: Sonic hedgehog microarray binding compounds – biochemical, small-molecule microarray, 635/667 nm fluorescence, primary screen (AID 1151); conditions: 635 nm fluorescence, higher = more signal;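 note: Shh protein binding to compounds spotted on small-molecule microarray slides; score combines spot fluorescence intensity with signal-to-noise across triplicate slides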

Compound | composite z-score [1] | composite z-score [2] | composite z-score [3] | composite z-score [4] | composite z-score [5] | composite z-score [6] | z-score [7] | composite z-score [8] | composite z-score [9] | z-score [10] | composite z-score [11] | z-score [12] | z-score [13] | z-score [14] | z-score [15] | composite z-score [16] | composite z-score [17] | composite z-score [18] | composite z-score [19] | composite z-score [20]
O=C/C=C/c1ccc(Cl)cc1 | -0.318 | -1.36 | -0.195 | -0.991 | -0.329 | -0.236 | 2.19 | -0.283 | -0.488 | -0.712 (inactive) | 0.268 | -2.45 (inactive) | -0.421 (inactive) | -0.258 (inactive) | 0.716 (inactive) | -0.359 | -0.179 | -1.01 | -0.786 | -0.823
O=C1O[C@@H](c2ccccc2)[C@@H](c2ccccc2)N2[C@@H](c3ccc(O)cc3)[C@]3(C(=O)Nc4ccc(C#CC5=CCCCC5)cc43)[C@@H](C(=O)O)[C@H]12 | 3.13 | 1.11 | 0.676 | 0.734 | 0.473 | 0.146 | -0.29 | 0.195 | 1.35 | -3.5 (inactive) | 0.942 | -2.52 (inactive) | -2.85 (inactive) | -0.0515 (inactive) | -1.12 (inactive) | 1.75 | 0.198 | 0.198 | 0.637 | 0.146
COCCOC(=O)N1C(=O)[C@@]2(c3ccccc31)[C@H](c1ccc(O)cc1)N1[C@H](c3ccccc3)[C@H](c3ccccc3)OC(=O)[C@H]1[C@@H]2C(=O)N1CCc2cc(OC)c(OC)cc2C1 | 1.7 | 0.848 | 0.341 | 0.107 | 1.35 | 1.85 | 0.355 | 1.14 | 0.216 | -0.704 (inactive) | 0.633 | -3.64 (inactive) | -1.29 (inactive) | 0.0776 (inactive) | -0.654 (inactive) | -0.162 | 0.223 | 0.419 | 0.697 | 2.1
O=C1OCCC=C[C@H]2OC34C=CCN(c5ccc6ccccc6c5)C(=O)[C@H]3N(CCCCCO)C(=O)[C@@H]4C12 (stereo not given in full) | 0.565 | 0.312 | 0.602 | 0.737 | -0.626 | -0.329 | 2.3 | -0.332 | 1.28 | -1.1 (inactive) | -0.288 | 0.0855 (inactive) | -1.17 (inactive) | 0.0645 (inactive) | -0.206 (inactive) | 0.136 | -0.0471 | 0.592 | 1.8 | 0.157
CCN(CC)c1ccc(N2CC=CC34O[C@@H]5/C=C\CCCOC(=O)C5[C@H]3C(=O)N(C(CO)C(C)C)[C@@H]4C2=O)cc1 (stereo not given in full) | 1.02 | -1.04 | 0.409 | -1.1 | -0.45 | -0.593 | 0.8 | -0.217 | -0.615 | -0.557 (inactive) | -0.297 | -0.245 (inactive) | 2.75 (inactive) | -0.0939 (inactive) | 0.119 (inactive) | -0.819 | -0.128 | 0.006 | -1.2 | 0.0008
C=CCOC(=O)[C@H]1[C@@H]2C(=O)O[C@@H](c3ccccc3)[C@@H](c3ccccc3)N2[C@@H](c2ccc(OCCOC(=O)[C@@H]3C[C@@H]4C(=O)NCC(=O)N4[C@@H]3c3ccc(O)cc3)cc2)[C@]12C(=O)Nc1ccccc12 | 1.56 | 1.19 | 0.564 | 0.478 | 1.35 | 1.72 | -1.43 | 1.18 | -0.233 | -2.56 (inactive) | 0.773 | -0.987 (inactive) | -0.759 (inactive) | 0.0205 (inactive) | -0.979 (inactive) | -0.0156 | -0.0221 | 0.342 | 0.767 | 2.28
O=C1[C@]2(CO)C=C(Br)[C@@H](C[C@@H]2c2ccccc2)[C@@]12CO2 | 0.123 | -0.769 | -0.0687 | 0.262 | 0.518 | 0.118 | 0.116 | 0.748 | 0.492 | 0.969 (inactive) | -0.165 | -0.296 (inactive) | -0.547 (inactive) | 1.12 (inactive) | 3.94 (inactive) | 1.26 | -0.237 | -0.619 | 0.0294 | 0.344
CCCCC=C[C@@H](NC(=O)c1cccs1)c1ccccc1 | 0.813 | 0.837 | 0.351 | 0.983 | -0.145 | 0.067 | 0.679 | -0.389 | 1.13 | 0.969 (inactive) | 0.0001 | -2.49 (inactive) | 0.15 (inactive) | -0.951 (inactive) | -0.548 (inactive) | 0.801 | 0.261 | 0.0798 | 0.454 | -0.216
C[N+](C)(C)CCCCCCNC(=O)[C@H]1C[C@H]2C(=O)N3CCC[C@H]3C(=O)N2[C@H]1c1ccc(O)cc1 | -0.167 | 0.0132 | -0.166 | -0.876 | 1.14 | 0.693 | -1.39 | 1.12 | -0.411 | 0.908 (inactive) | -0.214 | -2.61 (inactive) | -0.911 (inactive) | -0.813 (inactive) | -0.935 (inactive) | -0.715 | 0.0184 | 0.0048 | 0.599 | 1.92
COCCOC(=O)N1C(=O)[C@@]2(c3cc(C#CCC(C(=O)OC)C(=O)OC)ccc31)[C@H](c1ccccc1OCCO)N1[C@H](c3ccccc3)[C@H](c3ccccc3)OC(=O)[C@H]1[C@@H]2C(N)=O | 2.79 | 1.19 | -0.418 | 0.942 | 1.08 | 1.29 | 0.833 | 0.714 | 1.1 | -0.834 (inactive) | 0.53 | -3.11 (inactive) | 0.451 (inactive) | 1.16 (inactive) | 2.17 (inactive) | 0.0558 | 0.137 | 0.402 | 0.689 | 1.52

Reference: PubChem BioAssay
